Measurements published in PubChem BioAssay AID488969 (Vanderbilt High Throughput Screening Facility, 2010).
In all, about 110,000 compounds were measured (“z-score”: median about -0.1, highest 2% from about 2 on). What follows is part of a selection rich in the highest values, with near analogues and random picks from the rest. Active and inactive are the calls of the source.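 How the source made its calls: active means z-score in the third read window above 3 or below -3; inactive means the rest.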

molecular target: Metabotropic glutamate receptor 8 (Rattus norvegicus) (UniProt P70579); experiment: rat mGluR8 modulators via GIRK flux, primary screen, cell-based, thallium flux, HTS (AID 488969); conditions: HEK293 rat mGluR8, GIRK (G protein-gated inwardly rectifying potassium channel) thallium flux, FluoZin2; at 10 µM; stronger effect = higher value; submaximal glutamate (EC20) added with thallium
Sequence (P70579 whole entry, looked up): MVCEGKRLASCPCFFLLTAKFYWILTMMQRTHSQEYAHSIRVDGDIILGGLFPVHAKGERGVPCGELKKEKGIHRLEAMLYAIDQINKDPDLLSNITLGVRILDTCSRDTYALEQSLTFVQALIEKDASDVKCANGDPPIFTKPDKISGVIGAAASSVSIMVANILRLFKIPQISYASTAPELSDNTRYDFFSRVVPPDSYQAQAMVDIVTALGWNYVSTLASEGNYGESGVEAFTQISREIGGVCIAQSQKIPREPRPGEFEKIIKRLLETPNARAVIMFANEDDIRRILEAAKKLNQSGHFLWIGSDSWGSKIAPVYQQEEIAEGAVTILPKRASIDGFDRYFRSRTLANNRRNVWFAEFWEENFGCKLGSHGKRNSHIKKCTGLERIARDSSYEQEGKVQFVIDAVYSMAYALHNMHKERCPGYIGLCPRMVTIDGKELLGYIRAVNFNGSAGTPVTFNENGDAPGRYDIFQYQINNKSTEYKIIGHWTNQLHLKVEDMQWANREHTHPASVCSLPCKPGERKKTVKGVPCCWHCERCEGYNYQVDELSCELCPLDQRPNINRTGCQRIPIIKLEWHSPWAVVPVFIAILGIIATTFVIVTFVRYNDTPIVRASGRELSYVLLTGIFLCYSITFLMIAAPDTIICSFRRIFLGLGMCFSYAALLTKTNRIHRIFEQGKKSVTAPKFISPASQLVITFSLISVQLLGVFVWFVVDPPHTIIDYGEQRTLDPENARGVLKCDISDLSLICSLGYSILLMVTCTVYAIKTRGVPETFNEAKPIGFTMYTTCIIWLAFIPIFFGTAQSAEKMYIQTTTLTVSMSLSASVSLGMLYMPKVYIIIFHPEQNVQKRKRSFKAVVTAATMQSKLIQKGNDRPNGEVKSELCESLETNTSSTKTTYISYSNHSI

Row | SMILES | z-score
1 | Cc1cccc(OC(C)C(=O)N2CCCc3ccccc32)c1 (centres undefined) | -0.141
2 | CCC(=O)Nc1c(-c2ccc(OC)cc2)c(=O)c2ccccc2n1C | 2.76
3 | Cc1ccc(C(=O)NCCSc2ccc(Cl)cc2)cc1S(=O)(=O)Nc1ccccc1 | -0.43
4 | O=C(COc1ccccc1)NCCc1cn2ccsc2n1 | 0.183
5 | CC(C)n1c2ccccc2c2cc([N+](=O)[O-])ccc21 | -0.11
6 | CCc1ccc2nc(NC(=O)c3cc(C)on3)sc2c1 | 10.1 (active)
7 | CCN(CC)CCn1c(=S)[nH]c2cc3c(cc2c1=O)OCO3 | -0.565
8 | N#Cc1c(N)nc2c(c1-c1ccncc1)CCCC2 | -0.232
9 | O=C(CCN1C(=O)COc2ccccc21)N1CCN(c2ccccn2)CC1 | 0.258
10 | Cc1ccc(S(=O)(=O)N2CCN(c3ccc(C(F)(F)F)cc3[N+](=O)[O-])CC2)cc1 | -0.0811
11 | Cc1sc2nc(C3CC3)nc(SCC(=O)N3c4ccccc4CC3C)c2c1C (centres undefined) | -0.291
12 | COc1ccc(CCNC(=O)C2CCN(S(=O)(=O)c3ccc(OC)c(OC)c3)CC2)cc1 | -0.362
13 | CC(Sc1nnc(-c2ccc(Cl)cc2Cl)n1Cc1ccccc1)C(=O)Nc1nccs1 (centres undefined) | -1.54
14 | Cc1cc(C)nc(/N=C(\N)Nc2ccc([N+](=O)[O-])cc2)n1 | -0.477
15 | Cc1cc(C)cc(C(=O)N2CCCCCC2)c1 | 0.076
16 | COC(=O)c1sc(NC(=O)COc2cccc(C)c2)nc1C | -0.0129
17 | O=C(C1CC(c2ccc(F)cc2)=NO1)N1CCCCC1 (centres undefined) | -0.0299
18 | O=C(Nc1ccc(Cn2cccn2)cc1)c1ccc(COc2ccccc2Br)cc1 | -0.0941
19 | COC(=O)COn1c(SC(C)C)nc2ccccc2c1=O | 2.57
20 | CCN(C(=O)CSc1cc(-c2ccccc2)c2ccc(OC)cc2n1)C1CCS(=O)(=O)C1 (centres undefined) | -0.108
21 | O=C(COc1ccccc1)OCc1csc(Nc2ccccc2)n1 | -0.693
22 | CCOC(=O)CSc1n[nH]c(NC(=O)c2cccc(C)c2)n1 | 2.67

Row | SMILES | z-score
23 | CCOC(=O)c1ccc(CNCc2ccc(C)cc2)cc1 | 0.302
24 | CC12CC(c3ccccc3O1)N(C(=O)c1ccco1)C(=S)N2c1ccc(F)cc1 (centres undefined) | -0.812
25 | O=C(O)C1CCCCN1S(=O)(=O)c1ccc2ccccc2c1 (centres undefined) | -0.217
26 | O=c1c2cc(Br)ccc2[nH]c(=S)n1Cc1cccnc1 | 1.87
27 | COc1cc(CNCC(C)C)c(Br)cc1OCC(=O)NCc1ccccc1 | 0.232
28 | CCCc1nc2sc3c(=O)n(N)cnc3c2c2c1CCCC2 | -0.191
29 | Cc1cccc(NCc2ccccc2O)c1C | 0.825
30 | CCOC(=O)C1[C@H]2C(=O)N(CCCOC)C[C@]23C=C[C@H]1O3 (some centres undefined) | -0.0146
31 | O=C(c1ccccc1)c1ccc(OCC(O)CN2CCN(S(=O)(=O)N3CCCCC3)CC2)cc1 (centres undefined) | 0.198
32 | CCc1cccc(CC)c1NC(=O)COC(=O)CCc1cc(OC)c(OC)c(OC)c1 | -0.0755
33 | CC1CCCN(C(=O)C2CCCN(S(=O)(=O)c3cccc4nsnc34)C2)C1 (centres undefined) | 0.195
34 | O=C(Nc1ccc(N2CCOCC2)cc1)C1CC1 | 0.35
35 | CCOC(=O)c1cnc2c(C)c(Cl)ccc2c1Nc1ccc(S(=O)(=O)Nc2ncccn2)cc1 | 9.28 (active)
36 | COC(=O)COc1ccc(Cl)cc1C1Nc2ccccc2C(=O)N1c1ccc(OC)cc1 (centres undefined) | -0.642
37 | O=C(CSc1nc2ccccc2[nH]1)N=Nc1c(O)[nH]c2ccccc12 | -0.572
38 | CCOC(=O)c1c(C)oc2c1cc(O)c1ccccc12 | -0.493
39 | COc1ccc(S(=O)(=O)n2ccc(C)n2)cc1C | -0.988
40 | COc1ccc2cc(C(=O)Nc3ccccc3)sc(=O)c2c1OC | 4.25 (active)
41 | O=C(OCC1COc2ccccc2O1)c1c(F)cccc1F (centres undefined) | 0.396
42 | O=C(Nc1ccccc1)C(=O)Nc1ccccn1 | -0.125
43 | O=C(Nc1ccc(S(=O)(=O)Nc2ncccn2)cc1)c1ccc(Br)s1 | 0.347
44 | CCC(=O)NC(=S)Nc1ccc(NC(=O)COc2ccccc2)cc1 | 0.0565

Row | SMILES | z-score
45 | COC(=O)C1CCN(S(C)(=O)=O)CC1 | -0.211
46 | N#Cc1cc(Oc2cccnc2)c(Oc2cccnc2)cc1C#N | 0.18
47 | COc1ccc(NC(=O)/C=C/C(=O)O)cc1Cl | 0.0641
48 | CCSc1ncnc2sc(C)c(C)c12 | -0.112
49 | COc1cccc(N2CC(C(=O)Nc3nnc(SCc4cccnc4)s3)CC2=O)c1 (centres undefined) | 0.711
50 | COc1cccc(C(=O)Cn2c(=O)n(CC3CCCO3)c(=O)c3ccccc32)c1 (centres undefined) | -0.719
51 | O=C(Nc1cccc(S(=O)(=O)N2CCCC2)c1)c1ccc2c(=O)n3c(nc2c1)CCCCC3 | -1.24
52 | COc1ccccc1NC(=O)C(Sc1ccccc1)c1ccccc1 (centres undefined) | 0.792
53 | Cc1ccc(C)c(/C=N/NC(=S)NCCc2ccccc2)c1 | 1.17
54 | COC(=O)C1=C(C(=O)c2ccccc2)C(c2ccc(OC)c(OC)c2)Nc2nnnn21 (centres undefined) | 0.0695
55 | COc1ccc(-c2nnc(NC(=O)C3=COCCO3)o2)cc1 | 0.731
56 | SC(COCc1ccccc1)CN1CCN(Cc2ccc3c(c2)OCO3)CC1 (centres undefined) | 3.02 (active)
57 | CCC(=O)N/C(=N\OCc1ccc(F)cc1)c1nonc1NC(=O)CC | -0.064
58 | CCCCSCCCNC(=O)Nc1cccc(OC)c1 | -0.211
59 | CCCCc1ccc(-c2nc(N)n[nH]2)cc1 | 2.99
60 | CC12CN(Cc3ccccc3)CC(C)(CN(Cc3ccccc3)C1)C2=NO | 2.4
61 | CC(=O)c1sc(Nc2nc3ccc(F)cc3s2)nc1C | 0.302
62 | O=C(O)/C=C/C(=O)Nc1ccccc1C(=O)Nc1ccccc1 | 0.317
63 | CC(=O)N(/N=C1\Sc2ccccc2C1=O)c1ccc(C)cc1C | -0.638
64 | Cc1cc2nc(C)n(CCCNC(=O)Nc3cccc4ccccc34)c2cc1C | -0.0533
65 | OC(COc1ccc(OCC(O)CN2CCCCCC2)cc1)CN1CCCCCC1 (centres undefined) | -0.0132
66 | O=C(CC12CC3CC(CC(C3)C1)C2)N1CCCC1 | -0.327

Row | SMILES | z-score
67 | C/C(=N\NC(=S)NCc1ccccc1)c1ccc2ccccc2c1 | 2.12
68 | Cc1ccc(CN2C3=NCCCN3c3ccccc32)cc1 | 3.51 (active)
69 | COc1cccc(/C=C/C(=O)Oc2ccc(C(=O)c3ccc(F)cc3)cc2)c1 | -2.23
70 | Nn1c(SCC(=O)Nc2ccc3c(c2)OCO3)nnc1-c1ccc(Cl)cc1 | -0.179
71 | Cc1ccnc(NC(=S)NC(=O)c2cccs2)c1 | 7.29 (active)
72 | COc1cccc(NC(=O)C(Sc2nc3ccccc3c(=O)n2CC(C)C)c2ccccc2)c1 (centres undefined) | 2.63
73 | N/C(=N\OC(=O)c1ccc(Br)cc1)c1ccccc1 | -0.37
74 | N#Cc1c(N)sc2c1CCN(CCc1ccccc1)C2 | 0.208
75 | COc1ccc(N2CCN(CCNC(=O)Nc3ccc(Cl)cc3)CC2)cc1 | 0.451
76 | Cc1cc(C(=O)NCc2cc(C)n(C)n2)sc1-c1ccccc1 | -0.62
77 | CC(C)(C)c1ccc(CSc2nnc(-c3ccccn3)n2Cc2ccco2)cc1 | -0.295
78 | O=C(Cn1cc2c(n1)CCCCC2)Nc1c(F)c(F)cc(F)c1F | 0.762
79 | Oc1ccccc1CNc1ccc(Br)cn1 | 5.86 (active)
80 | Cc1ccccc1NC(=O)COC(=O)CNC(=O)c1sc2ccccc2c1Cl | -1.08
81 | CC(NC(=O)COc1ccccc1-c1ccccc1)c1ccccc1 (centres undefined) | -0.192
82 | CCCCC(=O)Nc1ncc2c(n1)CC(C)(C)CC2=O | 6.64 (active)
83 | CNc1nc(SCc2ccccc2)nc(N2CCOCC2)n1 | -0.587
84 | C=CCOn1c(=O)c(-c2cccs2)[n+]([O-])c2ccccc21 | 3.49 (active)
85 | Cc1cc(=O)oc2cc(OCC(=O)Nc3cccc(S(=O)(=O)N(C)C)c3)ccc12 | -0.0464
86 | C=COCCNC(=O)Nc1ccc(Cl)c(Cl)c1 | 3.37 (active)
87 | O=C(Nc1cccc(Cl)c1)N(Cc1nc2ccccc2c(=O)[nH]1)C1CCCC1 | -0.529
88 | CCCCC(=O)Nc1ccc(Br)cc1C(=O)O | -0.24

Row | SMILES | z-score
89 | CCOC(=O)N1CCN(c2cc3[nH]c(=S)[nH]c3cc2F)CC1 | -0.482
90 | CCOC(=O)C(CC)Sc1nnc2c3cc(C)ccc3n(C)c2n1 (centres undefined) | -0.798
91 | O=C(Nc1ccc2nc3ccccc3nc2c1)c1ccccc1 | -0.114
92 | CS(=O)(=O)c1ccc(Cl)c(S(=O)(=O)NCc2ccccc2)c1 | 0.117
93 | O=C(O)CCN1C(=O)/C(=C\c2ccc(-c3nc4ccccc4s3)o2)SC1=S | 2.49
94 | CCCN(CCC)S(=O)(=O)c1ccc(C(=O)Nc2nnc(-c3cccc(OC)c3)o2)cc1 | 3.65 (active)
95 | C=C(C)Cn1c(=S)[nH]c2ccccc2c1=O | -0.0946
96 | CCOP(=O)(O)c1ccccc1OCCCCCOc1ccccc1P(=O)(O)OCC | -0.285
97 | O=C(NCc1nc2ccccc2[nH]1)c1cccc(S(=O)(=O)N2CCCC2)c1 | 2.4
98 | CN(C)CCN1C(=O)c2oc3ccc(F)cc3c(=O)c2C1c1ccncc1 (centres undefined) | -0.265
99 | O=[N+]([O-])c1cc(/C=N/N2CCN(c3ccccc3)CC2)ccc1Cl | 2.02
100 | Cc1cccc2sc(NC(=O)Cn3cccc3)nc12 | 13.9 (active)
101 | O=c1n(Cc2ccc(Cl)cc2)c2sc3c(c2c2ncnn12)CCCC3 | -0.595
102 | CC1(C)CC(=O)C2=C(C1)NC(=O)CC2c1ccc(F)cc1 (centres undefined) | -0.481
103 | COC(=O)CSc1nc2nc(C)cc(C)n2n1 | -0.251
104 | Cc1cc(C)nc(NS(=O)(=O)c2ccc(NC(=O)c3ccc(S(=O)(=O)N4CC(C)OC(C)C4)cc3)cc2)n1 (centres undefined) | -0.605
105 | COC(=O)C(CC(=O)c1ccc(Cl)cc1)c1ccc(C)cc1 (centres undefined) | -0.155
106 | Cc1ccc(S(=O)(=O)N2CCCC2C(=O)O)cc1 (centres undefined) | 0.451
107 | CN(C)c1ccc(NC(=O)c2ccc([N+](=O)[O-])cc2Cl)cc1 | -0.282
108 | O=C(COC(=O)C12CC3CC(CC(C3)C1)C2)Nc1nc2c(F)c(F)c(F)cc2s1 | -0.635
109 | COc1ccc(C(=O)Nc2nc3ccc4nc(C)sc4c3s2)cc1 | -0.0988
